# Data taken from PubChem BioAssay AID540300 (National Center for Advancing Translational Sciences (NCATS), 2011).
# The list shows a part of the results. The source made the active and inactive calls. The call rests on the fitted dose curve; in most records, active means well fitted curve in the direction sought with a large enough effect; inconclusive means small, poorly fitted or top-dose-only effect, or another doubt; inactive means no such curve, though single readings can be large or run the other way.
# Assay: Inhibitors of DNA Polymerase Beta: Hit Validation in Klenow Fragment Assay
# Conditions: Klenow exo- polymerase counter-screen, fluorescent DNA substrate; series mostly up to 57.1 µM
# Excerpt: The base excision repair system in human cells is a target for therapeutic modulation of the response to irradiation treatment and DNA-damaging drugs. A key enzyme in this system is the bi-functional DNA polymerase known as DNA polymerase beta (pol b). […] Using an integrated approach involving discovery of small molecule probes for pol b via qHTS and validation by crystallography and kinetics along with cell-based validation experiments, we will test the hypothesis that base excision repair can be strategically modulated in human cells by targeting pol b. Thus, we anticipate the pol b-specific probes emerging from this research will serve as starting points in the development of clinical agents for use in down regulation of DNA base excision repair during therapeutic interventions against cancer. After the completion of the qHTS against the Molecular Libraries Small Molecular Repository (MLSMR), cherry picked compounds were re-affirmed in the primary qHTS pol beta assay and further characterized in several follow-up assays. An E. coli Klenow exo- fragment assay was used as a counter screen assay. The Klenow exo- fragment is a large protein fragment of DNA polymerase which lack exonuclease activity. Measuring compounds activity against the Klenow exo- fragment helps identifying promiscuous compounds. […] NIH Chemical Genomics Center [NCGC] NIH Molecular Libraries Probe Centers Network [MLPCN] MLPCN Grant: MH090863-01 Assay Submitter (PI): Samuel Wilson, National Institute of Environmental Health Sciences (NIEHS), NIH Assay Submitter (PI): Samuel Wilson, National Institute of Environmental Health Sciences (NIEHS), NIH
# A stepwise description of the 1536-well assay is shown as described in primary assay. Three microliters of reagents (buffer in column 3 and 4 as negative control and 5nM Klenow enzyme in columns 1, 2, and 5-48) will be dispensed into 1,536-well black solid-bottomed plate. Compounds (23nl) will be transferred via Kalypsys pin tool equipped with 1536-pin array (10nl slotted pins, V&P Scientific, San Diego, CA). The plates will then be incubated for 15 min at room temperature, and 1 µl substrate of tripartate ds DNA (50nM final concentration) will be added to start the reaction and kinetically read twice at 0 min and 10 min on ViewLux reader.
row,Structure (SMILES),outcome
1,O=C(CN1CCN(S(=O)(=O)c2cc(Cl)ccc2Cl)CC1)c1ccc(O)c(O)c1,inactive
2,Cc1c(CCC(=O)O)c(=O)oc2c(C)c(OCc3ccccc3Cl)ccc12,inactive
3,Cc1ccc2nc(-c3ccncc3)cc(C(=O)Nc3ccc(OC(F)F)cc3)c2c1,inactive
4,O=C(Nc1ccc(S(=O)(=O)Nc2nccs2)cc1)c1cc(-c2ccncc2)nc2ccccc12,inactive
5,Cc1c(CC(=O)N2CCN(C(=O)C3COc4ccccc4O3)CC2)c(=O)oc2c(O)c(O)ccc12 (stereo not given),inactive
6,O=C(c1cc2c(s1)CCC2)N1CCN(c2ccccc2)CC1,inactive
7,COc1ccc(Cc2nnc(NC(=O)Cc3cccs3)s2)cc1,inactive
8,COc1cc([C@H](Cc2ccccc2)NC(C)=O)oc(=O)c1,inactive
9,CCOc1ccccc1/C=c1\sc2nc(-c3ccco3)nn2c1=O,inactive
10,Cc1ccc(C(=O)Oc2coc(CSc3nnc(NC(=O)c4cccs4)s3)cc2=O)cc1C,inactive
